# From PubChem BioAssay AID1159580 (chemical genetic matrix, 2015)
# Out of some 5,500 compounds screened, about 2,000 (36%) were called active. Another 18% or so got no clear call; they are omitted. The list shows a part of the results. Unmarked numbers belong to inactive results. Rule as the data show it: active = normalized growth mostly below about 0.91 (no sharp cut-off); inconclusive = no clear call, values can overlap the other calls; inactive = mostly above about 0.92.
# Experiment: chemical genetic growth profiling, strain panel (AID 1159580);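 also: tested at 20 µM; growth read once vehicle control cultures reached saturation at 30 °C; 1 = growth at the plate median or of vehicle wells; lower values mean less growth of the strain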
# Conditions: growth OD
smiles,measurement,setting,value
CO[C@H]1CC(O[C@@H]2/C(C)=C/C[C@@H]3C[C@@H](C[C@]4(CC[C@H](C)[C@@H](C5CCCCC5)O4)O3)OC(=O)[C@@H]3C=C(C)/C(=N\O)[C@H]4OC/C(=C\C=C\[C@@H]2C)[C@]43O)O[C@@H](C)C1O (stereo not given in full),normalized growth,"S. cerevisiae deletion strains, locus YJR066W, strain TOR1, hits give low values",0.659 (active)
same,normalized growth,"S. cerevisiae deletion strains, locus YKL009W, strain mrt4, hits give low values",0.975
same,normalized growth,"S. cerevisiae deletion strains, locus YKL068W, hits give low values",1
same,normalized growth,"S. cerevisiae deletion strains, locus YKL085W, strain MDH1 (second series), hits give low values",0.997
same,normalized growth,"S. cerevisiae deletion strains, locus YKL085W, strain MDH1, hits give low values",0.997
same,normalized growth,"S. cerevisiae deletion strains, locus YKL160W, strain elf1, hits give low values",0.993
same,normalized growth,"S. cerevisiae deletion strains, locus YKL190W, strain CNB1, hits give low values",0.982
same,normalized growth,"S. cerevisiae deletion strains, locus YKR001C, strain vps1, hits give low values",0.745 (active)
same,normalized growth,"S. cerevisiae deletion strains, locus YKR026C, strain gcn3, hits give low values",1.02
same,normalized growth,"S. cerevisiae deletion strains, locus YKR091W, strain srl3, hits give low values",1.01
same,normalized growth,"S. cerevisiae deletion strains, locus YLL001W, strain dnm1, hits give low values",0.974
same,normalized growth,"S. cerevisiae deletion strains, locus YLL026W, hits give low values",1.01
same,normalized growth,"S. cerevisiae deletion strains, locus YLL041C, strain sdh2, hits give low values",1.01
same,normalized growth,"S. cerevisiae deletion strains, locus YLR027C, strain aat2, hits give low values",1.01
same,normalized growth,"S. cerevisiae deletion strains, locus YLR039C, strain RIC1, hits give low values",0.492 (active)
same,normalized growth,"S. cerevisiae deletion strains, locus YLR058C, strain SHM2, hits give low values",0.987
same,normalized growth,"S. cerevisiae deletion strains, locus YLR102C, strain apc9, hits give low values",0.997
same,normalized growth,"S. cerevisiae deletion strains, locus YLR113W, strain HOG1, hits give low values",0.284 (active)
same,normalized growth,"S. cerevisiae deletion strains, locus YLR221C, strain rsa3, hits give low values",1.01
same,normalized growth,"S. cerevisiae deletion strains, locus YLR258W, strain gsy2, hits give low values",1
same,normalized growth,"S. cerevisiae deletion strains, locus YLR262C, strain YPT6 (second series), hits give low values",0.312 (active)
same,normalized growth,"S. cerevisiae deletion strains, locus YLR262C, strain YPT6, hits give low values",0.415 (active)
same,normalized growth,"S. cerevisiae deletion strains, locus YLR268W, strain sec22, hits give low values",0.928
same,normalized growth,"S. cerevisiae deletion strains, locus YLR320W, strain mms22, hits give low values",0.96
same,normalized growth,"S. cerevisiae deletion strains, locus YLR330W, strain CHS5, hits give low values",0.978
same,normalized growth,"S. cerevisiae deletion strains, locus YLR342W, strain FKS1 (second series), hits give low values",0.526 (active)
same,normalized growth,"S. cerevisiae deletion strains, locus YLR342W, strain FKS1, hits give low values",0.985
same,normalized growth,"S. cerevisiae deletion strains, locus YLR357W, strain rsc2, hits give low values",0.854
same,normalized growth,"S. cerevisiae deletion strains, locus YLR370C, strain arc18, hits give low values",0.993
same,normalized growth,"S. cerevisiae deletion strains, locus YLR371W, strain rom2, hits give low values",0.995
same,normalized growth,"S. cerevisiae deletion strains, locus YLR384C, strain iki3, hits give low values",1.01
same,normalized growth,"S. cerevisiae deletion strains, locus YLR418C, strain cdc73, hits give low values",0.936
same,normalized growth,"S. cerevisiae deletion strains, locus YML016C, strain PPZ1, hits give low values",0.995
same,normalized growth,"S. cerevisiae deletion strains, locus YML032C, strain rad52, hits give low values",0.987
same,normalized growth,"S. cerevisiae deletion strains, locus YML120C, strain ndi1, hits give low values",0.995
same,normalized growth,"S. cerevisiae deletion strains, locus YML124C, strain tub3, hits give low values",1
same,normalized growth,"S. cerevisiae deletion strains, locus YMR058W, strain fet3, hits give low values",1.02
same,normalized growth,"S. cerevisiae deletion strains, locus YMR078C, strain ctf18, hits give low values",0.986
same,normalized growth,"S. cerevisiae deletion strains, locus YMR125W, strain sto1, hits give low values",1.03
same,normalized growth,"S. cerevisiae deletion strains, locus YMR129W, hits give low values",1.02
same,normalized growth,"S. cerevisiae deletion strains, locus YMR205C, strain PFK2, hits give low values",0.997
same,normalized growth,"S. cerevisiae deletion strains, locus YMR223W, strain ubp8, hits give low values",0.993
same,normalized growth,"S. cerevisiae deletion strains, locus YMR231W, strain pep5, hits give low values",0.998
same,normalized growth,"S. cerevisiae deletion strains, locus YMR263W, strain SAP30, hits give low values",0.977
same,normalized growth,"S. cerevisiae deletion strains, locus YMR307W, strain GAS1, hits give low values",0.911
same,normalized growth,"S. cerevisiae deletion strains, locus YNL067W, strain RPL9B, hits give low values",0.988
same,normalized growth,"S. cerevisiae deletion strains, locus YNL071W, strain lat1, hits give low values",1.02
same,normalized growth,"S. cerevisiae deletion strains, locus YNL183C, strain NPR1, hits give low values",0.512 (active)
same,normalized growth,"S. cerevisiae deletion strains, locus YNL209W, strain ssb2, hits give low values",0.977
same,normalized growth,"S. cerevisiae deletion strains, locus YNL233W, strain BNI4, hits give low values",0.971
same,normalized growth,"S. cerevisiae deletion strains, locus YNL248C, strain rpa49, hits give low values",1.03
same,normalized growth,"S. cerevisiae deletion strains, locus YNL250W, strain rad50, hits give low values",0.967
same,normalized growth,"S. cerevisiae deletion strains, locus YNL271C, strain bni1, hits give low values",0.922
same,normalized growth,"S. cerevisiae deletion strains, locus YNL298W, strain CLA4, hits give low values",0.933
same,normalized growth,"S. cerevisiae deletion strains, locus YNL307C, strain MCK1, hits give low values",0.957
same,normalized growth,"S. cerevisiae deletion strains, locus YNL322C, strain KRE1 (second series), hits give low values",1.02
same,normalized growth,"S. cerevisiae deletion strains, locus YNL322C, strain KRE1, hits give low values",0.99
same,normalized growth,"S. cerevisiae deletion strains, locus YNR049C, strain mso1, hits give low values",0.984
same,normalized growth,"S. cerevisiae deletion strains, locus YNR052C, strain pop2, hits give low values",0.99
same,normalized growth,"S. cerevisiae deletion strains, locus YOL006C, strain TOP1, hits give low values",0.901
same,normalized growth,"S. cerevisiae deletion strains, locus YOL012C, strain htz1",0.49
same,normalized growth,"S. cerevisiae deletion strains, locus YOL147C, strain pex11, hits give low values",1.01
same,normalized growth,"S. cerevisiae deletion strains, locus YOR001W, strain rrp6, hits give low values",0.986
same,normalized growth,"S. cerevisiae deletion strains, locus YOR061W, strain CKA2, hits give low values",0.98
same,normalized growth,"S. cerevisiae deletion strains, locus YOR069W, strain VPS5, hits give low values",0.99
same,normalized growth,"S. cerevisiae deletion strains, locus YOR070C, strain gyp1, hits give low values",0.994
same,normalized growth,"S. cerevisiae deletion strains, locus YOR080W, strain dia2, hits give low values",1.02
same,normalized growth,"S. cerevisiae deletion strains, locus YOR083W, strain WHI5, hits give low values",1
same,normalized growth,"S. cerevisiae deletion strains, locus YOR106W, strain vam3, hits give low values",1.05
same,normalized growth,"S. cerevisiae deletion strains, locus YOR136W, strain idh2, hits give low values",0.974
same,normalized growth,"S. cerevisiae deletion strains, locus YOR144C, strain elg1, hits give low values",0.999
same,normalized growth,"S. cerevisiae deletion strains, locus YOR184W, strain ser1, hits give low values",0.991
same,normalized growth,"S. cerevisiae deletion strains, locus YOR231W, strain MKK1, hits give low values",0.962
same,normalized growth,"S. cerevisiae deletion strains, locus YOR265W, strain rbl2, hits give low values",0.995
same,normalized growth,"S. cerevisiae deletion strains, locus YOR270C, strain vph1, hits give low values",0.991
same,normalized growth,"S. cerevisiae deletion strains, locus YOR290C, strain snf2, hits give low values",1.04
same,normalized growth,"S. cerevisiae deletion strains, locus YOR316C, strain cot1, hits give low values",0.99
same,normalized growth,"S. cerevisiae deletion strains, locus YPL051W, strain arl3, hits give low values",0.8 (active)
same,normalized growth,"S. cerevisiae deletion strains, locus YPL055C, strain LGE1, hits give low values",1
same,normalized growth,"S. cerevisiae deletion strains, locus YPL078C, strain atp4, hits give low values",1.03
same,normalized growth,"S. cerevisiae deletion strains, locus YPL106C, strain sse1, hits give low values",0.62 (active)
same,normalized growth,"S. cerevisiae deletion strains, locus YPL240C, strain hsp82, hits give low values",1.01
same,normalized growth,"S. cerevisiae deletion strains, locus YPL241C, strain CIN2, hits give low values",0.979
same,normalized growth,"S. cerevisiae deletion strains, locus YPL256C, strain CLN2, hits give low values",0.629 (active)
same,normalized growth,"S. cerevisiae deletion strains, locus YPR119W, strain clb2, hits give low values",0.995
same,normalized growth,"S. cerevisiae deletion strains, locus YPR141C, strain kar3, hits give low values",0.992
same,normalized growth,"S. cerevisiae deletion strains, locus YPR163C, strain tif3, hits give low values",0.972
same,normalized growth,"S. cerevisiae deletion strains, locus YPR167C, strain met16, hits give low values",0.985
same,normalized growth,"S. cerevisiae deletion strains, strain wtn01, hits give low values",0.996
same,normalized growth,"S. cerevisiae strains, strain wild type, hits give low values",0.985
